High-throughput results: PubChem, several laboratories
Sampled rows, rich in hits. Any-hit rate of the full collection: about 3.2%.
Mtb bLac sens: beta-lactam sensitization of Mtb H37Rv. hit rate 0.27% among 330,000. AID 434955. inhibition, % at 25 µM. M. tuberculosis H37Rv growth with meropenem, percent inhibition; call rule not given here;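 also: growth measured after seven days incubation then overnight dye step; 0% = bacteria only wells and 100% = bacteria with antibiotic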
Rv3671c protease: Rv3671c (M. tuberculosis) protease inhibition; P9WHR9; inhibition, % at 5.96 µM; hit rate 0.048% among 320,000; in the data active = inhibition above about 38%;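 also: extracellular domain of Rv3671c used as enzyme; 0% = enzyme with DMSO and 100% = no enzyme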
PriA SSB inh: inhibitors of Klebsiella pneumoniae PriA binding to SSB C-terminal tail; AlphaScreen SSBct-PriA binding, biotinylated peptide; inhibition, % at 33 µM; hit rate 0.6% among 430,000; AID 1272365; in the data active = inhibition mostly above about 37%, no sharp cut-off; inactive = mostly below about 20%;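 also: plate controls were negative control peptide for no effect and reference peptide for full effect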
GDH-TPI counter-1: inhibits GDH-TPI coupling enzymes, artifact for Mtb FBA screen. inhibition, % at 4.8 µM. AID 588335. GDH-TPI coupled enzyme counterscreen, NADH absorbance. hit rate 1.2% among 360,000; in the data active = inhibition above about 30%;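 also: 0% = DMSO wells and 100% = wells lacking the enzyme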
UGM FP inh: Mtb UDP-galactopyranose mutase inhibition. P9WIQ1. purified UGM, fluorescence polarization probe displacement. inhibition, % at 10 µM. hit rate 0.06% among 320,000; in the data active = inhibition above about 10%, passing the limit was not always enough; inconclusive = no clear call, values can overlap the other calls
FBA Mtb inh: inhibits M. tuberculosis FBA enzyme | inhibition, % at 1 µM | AID 588726 | P9WQA3 | hit rate 2.3% among 360,000 | purified M. tuberculosis FBA, fluorescence read-out;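 also: 0% = vehicle and 100% = reference inhibitor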
Target sequence (P9WQA3 whole entry, looked up): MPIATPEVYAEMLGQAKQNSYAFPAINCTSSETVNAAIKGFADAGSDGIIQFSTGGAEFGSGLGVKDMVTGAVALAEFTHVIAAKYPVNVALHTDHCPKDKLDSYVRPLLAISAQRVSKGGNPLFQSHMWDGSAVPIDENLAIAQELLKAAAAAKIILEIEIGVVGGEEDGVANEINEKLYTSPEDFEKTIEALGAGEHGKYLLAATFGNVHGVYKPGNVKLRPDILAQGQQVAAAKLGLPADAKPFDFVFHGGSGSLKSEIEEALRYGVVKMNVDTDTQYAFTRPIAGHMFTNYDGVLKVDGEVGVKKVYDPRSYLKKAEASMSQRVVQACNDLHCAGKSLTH
Mtb FBA confirm: confirmation of M. tuberculosis fructose-bisphosphate aldolase inhibitors | shares compounds with FBA Mtb inh | purified M. tuberculosis FBA, fluorescence read-out | inhibition, % at 1 µM | hit rate 78% among 5,600 | AID 651616;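 also: 0% = vehicle wells and 100% = reference inhibitor wells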
GDH-TPI counter-2: counter-screen for M. tuberculosis FBA inhibitors: GDH-TPI coupled enzyme inhibition; shares compounds with FBA Mtb inh; inhibition, % at 1 µM; GDH-TPI coupled enzyme counterscreen, fluorescence; AID 652141; hit rate 81% among 5,600; in the data active = inhibition above about 10%
* hit, by the source's call; ? = inconclusive; / = no result given; + = active, no number. Rule as the data show it, unless noted: active = inhibition above about 27%; inactive = the rest.

SMILES	Mtb bLac sens	Rv3671c protease	PriA SSB inh	GDH-TPI counter-1	UGM FP inh	FBA Mtb inh	Mtb FBA confirm	GDH-TPI counter-2
Cc1cc(C=NNC(=O)CC#N)c(C)n1-c1ccc([N+](=O)[O-])cc1	/	/	5.7	/	/	/	/	/
Cn1c(C(C#N)=NO)nc2ccccc21	/	/	-18.6	/	/	/	/	/
OCCCNc1ncnc2oc(-c3ccccc3)c(-c3ccccc3)c12	0.8	/	10.7	11.0	-2.5	89.1*	98.3*	79.0*
O=C(Cc1ccccc1)NCc1cc(-c2ccc(Cl)cc2)on1	/	/	-1.0	/	/	/	/	/
O=C(O)c1ccc(NS(=O)(=O)c2cccc(Cl)c2)cc1	/	/	2.0	/	/	/	/	/
COc1ccc(NC(=O)CN2CCc3[nH]c4c(C)c(Cl)ccc4c(=O)c3C2)cc1Cl	/	/	-12.0	/	/	/	/	/
Cc1cc(OCC(=O)NCC2CCC(C(=O)O)CC2)c2c(C)cc(=O)oc2c1 (stereo not drawn)	-2.8	-1.0	-0.7	9.8	3.5	21.4	/	/
CC(=O)c1cc2c(O)c(O)ccc2o1	-6.6	6.3	0.2	3.2	2.9	4.1	/	/
COc1ccc(S(=O)(=O)N2CCN(C(=O)C3CC(=O)N(c4ccccc4F)C3)CC2)cc1OC (stereo not drawn)	/	/	1.4	-1.3	/	32.8*	149.8*	93.6*
CCN1CCCC1CNC(=O)c1cc2c(-c3cccc(OC)c3)nn(C)c2s1 (stereo not drawn)	3.7	-1.2	10.4	2.3	1.6	36.2*	100.4*	58.7*
CN(C)c1ccc(C=NNC(=S)Nc2ccc(F)cc2)cc1	/	/	-0.5	40.8*	/	31.6*	2.5	1.8
Cc1ccc(/C=C/C(=O)N2CCN(c3ccc(F)cc3)CC2)o1	-5.1	-6.4	9.7	14.7	2.5	57.6*	37.7*	36.2*
CC1CCc2c(sc(NC(=O)CSc3nnc(-c4ccccc4)o3)c2C#N)C1 (stereo not drawn)	4.6	0.6	7.7	8.7	4.6	1.8	/	/
Cc1cc(OCC(=O)Nc2ccc(CCO)cc2)c2c(C)c(C)c(=O)oc2c1	5.2	-6.6	6.8	6.5	1.7	33.2*	0.5	-2.9
Cc1cc(NC(=O)C(=O)NCC2CCN(c3nc4ccccc4s3)CC2)no1	/	/	-43.0	/	/	/	/	/
CCOC(=O)c1sc2nc3c(cc2c1N)COC(C)(C)C3	-4.3	-3.8	-19.2	9.0	2.4	0.3	/	/
CC(=O)Nc1ccc(C2Nc3ccccc3C(=O)N2C2CCCCC2)cc1 (stereo not drawn)	-1.8	-4.4	-3.9	4.2	-1.1	61.5*	2.5	2.0
O=C(CCCN1C(=O)/C(=C/c2ccccc2F)SC1=S)NCCc1c[nH]c2ccccc12	/	/	-4.0	/	/	/	/	/
CCNC(=S)NN=C(C)c1cccc([N+](=O)[O-])c1	/	/	9.3	/	/	/	/	/
O=C(Cc1ccccc1)Nc1cccc(-c2nnc(-c3ccco3)o2)c1	-16.1	-13.4	-11.7	4.9	-4.0	32.2*	38.4*	35.3*
Cc1ccc2[nH]ccc(=O)c2c1	5.4	1.3	9.0	11.9	0.9	30.4*	52.2*	38.7*
CCS(CC)=NS(=O)(=O)c1ccc(NC(C)=O)cc1	2.9	4.3	-3.0	-1.3	/	63.9*	98.3*	86.7*
COc1ccc(-c2cc(=O)oc3cc(OC(=O)C4CCCCC4)c(Cl)cc23)cc1	3.2	-4.8	-11.7	8.5	-6.1	44.7*	46.1*	42.0*
COC(=O)c1cc(-c2ccc(C)o2)n[nH]1	/	/	6.0	/	/	/	/	/
COc1cc(C(=O)NCCNc2nc3ccc(C)cc3cc2C#N)cc(OC)c1OC	-9.7	3.6	-14.4	4.6	0.6	39.0*	94.2*	79.6*
CCOc1ccc(C)cc1S(=O)(=O)Nc1ccc2c(c1)CCC(=O)N2Cc1ccccc1	/	/	17.0	/	/	/	/	/
O=C1CSC(=O)N1CCN1C(=O)CC(N2C(=O)/C(=C/C=C/c3ccccc3)SC2=S)C1=O (stereo not drawn)	/	/	-1.0	/	/	/	/	/
CCOC(=O)COc1ccc2c3c(c(=O)oc2c1)CCCC3	98.7	-2.8	-17.2	0.0	0.7	32.2*	+	181.6*
N#C/C(=C\c1ccc(-c2ccc(Br)cc2)o1)C(=O)NCCO	/	/	-11.0	/	/	/	/	/
